FLuc modulator: qHTS profiling assay for firefly luciferase inhibitor/activator using purifed enzyme and Km concentrations of substrates (counterscreen for miR-21 project) | Luciferin 4-monooxygenase (Photinus pyralis), P08659 | purified FLuc, Km substrates, luminescence inhibition | 360,000 compounds, 6.9% hits | Potency, µM (top dose mostly 57.5 µM), without a hit: top-dose activity change, negative = inhibition, usual class: inhibitors;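 note: plate controls were vehicle for no effect and reference inhibitor for full effect; nearly all actives have a fitted effect of over 55% in size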
Target sequence (P08659 whole entry, looked up): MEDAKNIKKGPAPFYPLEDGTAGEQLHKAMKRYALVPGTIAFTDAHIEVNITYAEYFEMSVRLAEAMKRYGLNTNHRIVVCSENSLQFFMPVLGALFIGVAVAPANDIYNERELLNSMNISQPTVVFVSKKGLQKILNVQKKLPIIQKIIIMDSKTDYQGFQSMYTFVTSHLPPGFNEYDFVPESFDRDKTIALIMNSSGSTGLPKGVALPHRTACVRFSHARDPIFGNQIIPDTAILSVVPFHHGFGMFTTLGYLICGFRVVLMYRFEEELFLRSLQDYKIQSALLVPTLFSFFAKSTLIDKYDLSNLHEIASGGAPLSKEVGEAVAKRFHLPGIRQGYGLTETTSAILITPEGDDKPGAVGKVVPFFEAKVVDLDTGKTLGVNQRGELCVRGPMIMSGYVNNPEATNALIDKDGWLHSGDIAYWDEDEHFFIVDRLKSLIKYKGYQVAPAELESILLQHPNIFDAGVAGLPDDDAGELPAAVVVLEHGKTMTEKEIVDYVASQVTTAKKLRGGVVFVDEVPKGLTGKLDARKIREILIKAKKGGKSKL
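Biochemical qHTS of compounds, final roughly 60 µM downward over six points, against 10 nM purified firefly luciferase using Km concentrations of substrates (10 uM D-luciferin, 10 uM ATP) in Tris acetate pH 7.5 buffer; luminescence output.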
ELG1 genotox: qHTS screen for small molecules that induce genotoxicity in human embryonic kidney (HEK293T) cells expressing luciferase-tagged ELG1; HEK293T ELG1-luciferase reporter, luminescence, 16 h; Potency, µM (top dose mostly 46 µM), without a hit: at the highest dose activity change, positive = activation, hits mostly activators; 330,000 compounds, 1.3% hits; note: % of control where 0% means no effect; nearly all actives have a fitted effect of over 60% in size
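16 hr compound incubation (37 °C, 5% CO2) of HEK293T cells carrying luciferase-tagged ELG1; luciferase then measured by ONE-Glo luminescence after 30 min at RT.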
SMN2 splice up: qHTS Assay for Enhancers of SMN2 Splice Variant Expression | HEK293 SMN2-luciferase splicing reporter, luminescence, 30-36 h | Potency, µM (series often up to 46.1 µM), inactives show at the highest dose activity change, positive = activation, usual class: activators | 210,000 compounds, 2.8% hits | AID 1458, 2008; note: % of control where 0% means no effect; nearly all actives have a fitted effect of over 55% in size
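HEK293 cells carry an SMN2 […]–luciferase reporter in which exon 7 inclusion puts luciferase in frame. Cells were plated 10-12 h before compound addition, then incubated 30-36 h at 37C. ONE-Glo luminescence was read; sodium butyrate at 4.5 mM final served as control.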
NPC1 promoter act: qHTS Assay for NPC1 Promoter Activators; Huh7 NPC1 promoter luciferase reporter, 24 h; Potency, µM (titrated, usually from 9.22 µM), for inactives: top-dose activation, hits mostly activators; 320,000 compounds, 2.4% hits; note: % of control where 0% means no effect; nearly all actives have a fitted effect of over 60% in size
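Cells: Huh7 expressing luciferase under the NPC1 promoter, 1500/well. Seeded 2 h, compound added, incubated 24 h at 37 °C. Luciferase reagent, 10 min ambient, then luminescence.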
uPA surface inh: qHTS for Inhibitors of Cell Surface uPA Generation | cell surface uPA generation assay, qHTS | Potency, µM (series often up to 38.3 µM), for the others: at the highest dose activity change, negative = inhibition, actives largely listed as inhibitors | 330,000 compounds, 0.31% hits; active = well fitted inhibition curve with a large enough effect; inconclusive = small, poorly fitted or top-dose-only effect; inactive = no such curve, though single readings can be large or run the other way; tested in mouse RAW 264.7 cells; note: % is set by controls: 0 for no effect and ±100 for the full control effect; nearly all actives have a fitted effect of over 55% in size
Rab9 prom act: qHTS Assay for Rab9 Promoter Activators | Huh7 Rab9 promoter-luciferase reporter, luminescence, 24 h | Potency, µM (titrated, usually from 9.22 µM), for inactives: at the top dose activation, negative = inhibition, usual class: activators | 320,000 compounds, 2.8% hits | AID 485297, 2010; note: % of control where 0% means no effect; nearly all actives have a fitted effect of over 60% in size
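Promoter activation is measured as luciferase luminescence in Huh7 cells stably transfected with a Rab9 promoter–luciferase construct, following 24 h compound exposure at 37 °C and 10 min reagent incubation at ambient temperature.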
An asterisk follows results filed as active; [ ] = remark or other dose. An excerpt weighted towards active compounds, which were near 7.3% of everything screened. Unless noted, calls come from the whole dose curve; as a rule, active = well fitted curve in the direction sought with a large enough effect; inconclusive = small, poorly fitted or top-dose-only effect, or another doubt; inactive = no such curve, though single readings can be large; an effect the other way counts as inactive or inconclusive. Potency is the fitted concentration of half-maximal effect.

Results for COc1ccc(-c2cc(C(=O)NC3CCCC3)c3ccccc3n2)cc1OC ?
uPA surface inh: -6%

How did CCOC(=O)c1[nH]c2ccc(OC)cc2c1C do in these assays?
FLuc modulator: 13µM*; ELG1 genotox: inconclusive; SMN2 splice up: 4%; NPC1 promoter act: inconclusive; uPA surface inh: -5%; Rab9 prom act: inconclusive

What do the screens show for `Cc1nn(-c2nc3ccccc3s2)c(C)c1Oc1ccccc1O`?
FLuc modulator: 2.4µM*; ELG1 genotox: inconclusive; SMN2 splice up: inconclusive; NPC1 promoter act: 3.5µM*; uPA surface inh: -7%; Rab9 prom act: 3.2µM*

How did CCOC(=O)/C(=N\Nc1ncnc2ccccc12)c1ccc(C)cc1 do in these assays?
FLuc modulator: 12µM*; ELG1 genotox: inconclusive; NPC1 promoter act: inconclusive; uPA surface inh: -8%; Rab9 prom act: inconclusive

Results for Cc1c(C(=O)NCCc2ccc3c(c2)OCCO3)oc2ccccc12 ?
FLuc modulator: 19µM*; ELG1 genotox: -1%; SMN2 splice up: -13%; NPC1 promoter act: -2%; uPA surface inh: -3%; Rab9 prom act: 9%

How did COc1ccc(C(=O)Nc2ccccc2C(=O)N/N=C/c2ccccn2)cc1OC do in these assays?
FLuc modulator: 0.85µM*; ELG1 genotox: 21µM*; NPC1 promoter act: -8%; uPA surface inh: -18%; Rab9 prom act: -14%

Results for CCCSc1nc(N)nc(-c2cccs2)c1C#N ?
FLuc modulator: 21µM*; ELG1 genotox: 14%; SMN2 splice up: 17%; NPC1 promoter act: 3%; uPA surface inh: -12%; Rab9 prom act: 16%

Results for O=C(Nc1ccc2oc(-c3cccnc3)nc2c1)c1ccccc1F ?
FLuc modulator: inconclusive; SMN2 splice up: 5%

How did Cc1ccc(NC(=O)c2c(C)nc3ccccn23)cc1C do in these assays?
FLuc modulator: 8.5µM*; ELG1 genotox: -1%; SMN2 splice up: 13µM*; NPC1 promoter act: 3.2µM*; uPA surface inh: -8%; Rab9 prom act: 1.8µM*

Results for CCOc1ccc(C(=O)Nc2cccc(NC(=O)c3ccco3)c2)cc1Cl ?
FLuc modulator: inconclusive; SMN2 splice up: -1%

How did CC(=C\c1ccccc1)/C=C1/SC(=S)N(CCCC(=O)O)C1=O do in these assays?
FLuc modulator: 27µM*; ELG1 genotox: -1%; NPC1 promoter act: -15%; uPA surface inh: 2%; Rab9 prom act: -20%

Results for CCOC(=O)N1CCc2c(sc3c2c(=O)n(Cc2ccccc2)c(=O)n3CC(=O)Nc2ccc(C)c(C)c2)C1 ?
FLuc modulator: 1%; SMN2 splice up: -7%

What do the screens show for `O=C(Nc1ccc(N2CCCCCC2)cc1)c1ccccc1Cl`?
FLuc modulator: 11µM*; ELG1 genotox: inconclusive; SMN2 splice up: 14µM*; NPC1 promoter act: 21%; uPA surface inh: -15%; Rab9 prom act: inconclusive

What do the screens show for `CCOc1cc(/C=C(/C#N)c2nc3ccccc3[nH]2)ccc1Oc1ccc([N+](=O)[O-])cn1`?
FLuc modulator: 1%; ELG1 genotox: 21%; SMN2 splice up: 4%; NPC1 promoter act: 2%; uPA surface inh: -4%; Rab9 prom act: 1%

Results for CCN(CC)S(=O)(=O)c1ccc(NC(=O)Cn2ncc3c([nH]c4ccccc43)c2=O)cc1 ?
FLuc modulator: -17%

Results for COc1ccc(S(=O)(=O)Nc2cc3c(cc2NCc2ccccc2)n(C)c(=O)n3C)cc1OC ?
FLuc modulator: inconclusive; SMN2 splice up: 3.5µM*

Results for COc1ccc(/C=C/C(=O)NC2CC3CCC2C3)cc1 (stereo not drawn) ?
FLuc modulator: 17µM*; ELG1 genotox: inconclusive; NPC1 promoter act: 12%; uPA surface inh: -4%; Rab9 prom act: 19%

How did Cc1[nH]n(-c2ccccc2)c(=O)c1C=NCc1ccco1 do in these assays?
FLuc modulator: 9.5µM*; ELG1 genotox: 16µM*; SMN2 splice up: 11µM*; NPC1 promoter act: 3.5µM*; Rab9 prom act: 1.8µM*

How did CC(CN1CCOCC1)OC(=O)c1ccc2c(c1)OCCO2 (stereo not drawn) do in these assays?
FLuc modulator: 27µM*; ELG1 genotox: inconclusive; SMN2 splice up: 26%; NPC1 promoter act: inconclusive; uPA surface inh: 0%; Rab9 prom act: 2.2µM*

How did COc1ccc2c(c1)sc1ncc(C(=O)NCc3ccc(Cl)cc3)c(=O)n12 do in these assays?
FLuc modulator: 4%; SMN2 splice up: inconclusive

What do the screens show for `NC(=O)c1ccsc1NC(=O)COC(=O)c1ccccc1F`?
FLuc modulator: 11µM*; ELG1 genotox: 5%; NPC1 promoter act: 1%; uPA surface inh: inconclusive; Rab9 prom act: 0%

What do the screens show for `C=Cc1ccc(Cn2c(=O)n(CC3CCC(C(=O)NC(C)C)CC3)c(=O)c3sccc32)cc1` (stereo not drawn)?
FLuc modulator: -1%

How did COc1ccc(NC(=O)c2ccco2)cc1NC(=O)c1ccccc1F do in these assays?
FLuc modulator: -12%; ELG1 genotox: 3%; NPC1 promoter act: 0%; uPA surface inh: 0%; Rab9 prom act: 1%

How did CCCn1c(C)cc(C(=O)CSc2nc3ccccc3c(=O)n2Cc2ccco2)c1C do in these assays?
FLuc modulator: 5.4µM*; ELG1 genotox: inconclusive; SMN2 splice up: inconclusive; NPC1 promoter act: 3.2µM*; uPA surface inh: 1%; Rab9 prom act: 3.5µM*

Results for O=C(COc1cc(Cl)c(Cl)cc1Cl)NC(=O)Nc1ccc2c(c1)OCCO2 ?
FLuc modulator: 21µM*; ELG1 genotox: inconclusive; SMN2 splice up: 18µM*; NPC1 promoter act: inconclusive; uPA surface inh: 0%; Rab9 prom act: inconclusive

What do the screens show for `COc1cc(Cl)c(C)cc1NC(=O)CCc1c(C)nc2c3cccnc3nn2c1C`?
FLuc modulator: -1%; SMN2 splice up: 3%

How did CC(NC(=O)c1cc(-c2ccccn2)nc2ccc(Cl)cc12)C1CCCO1 (stereo not drawn) do in these assays?
FLuc modulator: -13%; ELG1 genotox: -11%; NPC1 promoter act: -3%; uPA surface inh: -6%; Rab9 prom act: 13%

How did CC(C)(C)c1ccc(-c2conc2N)cc1 do in these assays?
FLuc modulator: 2.7µM*; ELG1 genotox: 12%; SMN2 splice up: 18µM*; NPC1 promoter act: inconclusive; Rab9 prom act: 2.5µM*

What do the screens show for `COc1ccccc1CNC(=O)c1ccc(-c2nc(CN3CCc4ccccc43)c(C)o2)cc1`?
FLuc modulator: -2%

How did CN(CC(=O)Nc1cccc(F)c1)C(=O)c1ccc2c(c1)OCCO2 do in these assays?
FLuc modulator: inconclusive; ELG1 genotox: 16%; NPC1 promoter act: 0%; uPA surface inh: 1%; Rab9 prom act: -5%

Screening data deposited in PubChem by National Center for Advancing Translational Sciences (NCATS).
